# NPC1 prom act – NPC1 promoter activation; Huh7 NPC1 promoter luciferase reporter, 24 h; Potency, µM (titrated, usually from 9.22 µM), actives largely listed as activators; 320,000 compounds, 2.4% hits; AID 485313; further: nearly all actives have a fitted effect of over 60% in size
#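 Stable NPC1-promoter luciferase Huh7 line; cpd (DMSO) 24 h, 37 °C, 5% CO2; Amplite luciferase reagent 10 min RT; luminescence readout. qHTS format.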
# ELG1 genotox – induces genotoxicity in HEK293T cells with luciferase-tagged ELG1; HEK293T ELG1-luciferase reporter, luminescence, 16 h; Potency, µM (top dose mostly 46 µM), usual class: activators; 330,000 compounds, 1.3% hits; AID 504466; further: nearly all actives have a fitted effect of over 60% in size
#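 After overnight (16 hr) compound treatment at 37 °C, ELG1-luciferase HEK293T cells were lysed with ONE-Glo; luminescence quantified 30 min later at room temperature.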
# SMN2 splice enh – SMN2 splice variant enhancement; HEK293 SMN2-luciferase splicing reporter, luminescence, 30-36 h; Potency, µM (top dose mostly 46.1 µM), actives largely listed as activators; 210,000 compounds, 2.8% hits; AID 1458; further: nearly all actives have a fitted effect of over 55% in size
#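 HEK293 cells carry an SMN2 […]–luciferase reporter in which exon 7 inclusion puts luciferase in frame. Cells were plated 10-12 h before compound addition, then incubated 30-36 h at 37C. ONE-Glo luminescence was read; sodium butyrate at 4.5 mM final served as control.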
# Rab9 promoter act – Rab9 promoter activation; Potency, µM (titrated, usually from 9.22 µM), hits mostly activators; 320,000 compounds, 2.8% hits; AID 485297; Huh7 Rab9 promoter-luciferase reporter, luminescence, 24 h; further: nearly all actives have a fitted effect of over 60% in size
#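 Huh7 cells stably carrying Rab9 promoter–luciferase reporter, plated 1500 cells/well, compound added after 2 h and incubated 24 h at 37 °C; luciferase luminescence then read after 10 min with detection reagent.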
# ELG1 DNA repair – ELG1-dependent DNA repair inhibition; Potency, µM (highest dose often 46.1 µM), usual class: inhibitors; HEK293T ELG1-luciferase reporter, luminescence, 16 h; DNA damage induced by 5-fluorouridine; AID 504467; 330,000 compounds, 2.3% hits; further: nearly all actives have a fitted effect of over 55% in size
#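 5-Fluorouridine DNA damage + compound/DMSO, 2,000 cells/well, 16 h, 37 °C/5% CO2. ONE-Glo, 30 min RT, luminescence. Readout = decrease in reporter signal.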
# FLuc modulator – firefly luciferase modulation, counter-screen for miR-21 project; purified FLuc, Km substrates, luminescence inhibition; Potency, µM (top dose mostly 57.5 µM), usual class: inhibitors; P08659; 360,000 compounds, 6.9% hits; further: nearly all actives have a fitted effect of over 55% in size
# Target sequence (P08659 whole entry, looked up): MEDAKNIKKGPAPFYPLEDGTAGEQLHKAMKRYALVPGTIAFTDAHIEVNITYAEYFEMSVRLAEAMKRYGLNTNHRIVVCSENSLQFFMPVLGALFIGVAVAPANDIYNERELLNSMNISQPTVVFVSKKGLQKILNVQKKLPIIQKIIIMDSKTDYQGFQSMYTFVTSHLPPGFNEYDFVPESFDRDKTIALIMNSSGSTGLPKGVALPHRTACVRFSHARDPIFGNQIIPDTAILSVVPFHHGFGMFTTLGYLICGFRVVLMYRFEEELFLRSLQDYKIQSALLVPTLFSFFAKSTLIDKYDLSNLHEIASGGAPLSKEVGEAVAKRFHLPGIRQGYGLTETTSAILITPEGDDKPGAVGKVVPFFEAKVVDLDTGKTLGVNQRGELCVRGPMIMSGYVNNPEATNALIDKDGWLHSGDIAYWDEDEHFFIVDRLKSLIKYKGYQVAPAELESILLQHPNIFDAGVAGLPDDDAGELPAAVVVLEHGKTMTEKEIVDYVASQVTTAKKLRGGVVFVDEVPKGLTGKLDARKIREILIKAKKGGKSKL
#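 Biochemical qHTS of compounds, final roughly 60 µM downward over six points, against 10 nM purified firefly luciferase using Km concentrations of substrates (10 uM D-luciferin, 10 uM ATP) in Tris acetate pH 7.5 buffer; luminescence output.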
# Hits are given with their value; . = inactive; ? = inconclusive; / = no result given; [ ] = dose if it differs, or a comment. Most compounds without a hit are left out; they make up all but 9.3% or so of the library. The call rests on the fitted dose curve; in most records, active means well fitted curve in the direction sought with a large enough effect; inconclusive means small, poorly fitted or top-dose-only effect, or another doubt; inactive means no such curve, though single readings can be large; an effect the other way counts as inactive or inconclusive.
SMILES,NPC1 prom act,ELG1 genotox,SMN2 splice enh,Rab9 promoter act,ELG1 DNA repair,FLuc modulator
COc1ccc(C2=NN(C(=O)CCC(=O)O)C(c3ccc(OC)cc3)C2)cc1 (stereo unspecified),.,.,/,.,.,.
CCc1ccc(C(=O)NNC(=S)Nc2ccc(S(N)(=O)=O)cc2)s1,.,.,/,.,.,16.9µM
CCOC(=O)[C@H](O)[C@@H](O)c1cccc([C@H](O)[C@@H](O)C(=O)OCC)c1,.,.,/,.,.,.
CCOC(=O)c1c(-c2ccccc2)csc1NC(=O)c1cc(S(=O)(=O)N2CCOCC2)ccc1C,.,.,.,.,10µM,.
COc1ccc(-c2oc3ncn4nc(-c5ccc(Cl)cc5)nc4c3c2-c2ccc(OC)cc2)cc1,/,/,.,/,/,.
CCc1ccc(NC(=O)c2cc(-c3ccco3)on2)cc1,.,.,.,.,?,2.39µM
Cc1cc(NC(=O)COC(=O)C2CCN(C(=O)c3ccc(Cl)cc3)CC2)no1,.,.,.,.,.,.
Oc1ccc(/C=N/N2CCCCC2)c(O)c1,?,?,/,.[1.84 µM],?,19µM
COc1ccc(-c2noc(N3CCC(C(=O)NC(C)c4ccccc4)CC3)n2)cc1 (stereo unspecified),.,.,/,.,13µM,.
COC(=O)c1c(NC(=O)CN2CCCc3ccccc32)sc(C)c1C,.,.,.,.,.,.
O=C(O)c1cccc(N/N=C/c2cccs2)c1,?,?,0.14µM,?,?,0.43µM
COc1ccc(-c2cc(C(=O)NCC3CCCO3)c3ccccc3n2)cc1 (stereo unspecified),.,.,.,.,.,12µM
COc1ccc(-c2nc3c(c4nnc(SC(C)C(=O)Nc5ccc(C)cc5)n24)COC(C)(C)C3)cc1 (stereo unspecified),.,.,.,.,20.6µM,.
Cc1ccc(C)c(NC2=C(c3ccc(C(F)(F)F)cc3)C(=O)c3ccccc32)c1,/,/,.,/,/,.
COc1ccc(C(=O)Nc2nccs2)cc1OC,.,?,7.1µM,?,?,?
O=C(COC(=O)/C=C/c1cccs1)Nc1ccc(Cl)cc1F,/,.,/,/,.,/
Cc1[nH]c2ccccc2c1/C=C/c1cc[n+](C)cc1,.,.,.,.,.,.
Cc1c(NC(=O)c2ccc(Cl)nc2)cccc1-c1nc2cccnc2s1,.,.,/,.,?,13.5µM
c1ccc(CN2CCC(=NNc3nc4ccccc4[nH]3)CC2)cc1,.,.,.,.,.,19µM
COCCOC(=O)c1[nH]c2c(c1C)C(=O)CC(c1cc(OC)c(OC)c(OC)c1)C2 (stereo unspecified),.,.,/,.,8.2µM,.
COCCNC(=O)CSc1ccc(-c2nc3ccccc3[nH]2)cn1,.,.,/,.,.,?
O=C(c1cccc(F)c1)N1CCc2ccccc2C1,.,.,?,.,.,?
COc1ccc(N(C(=O)c2cc(OC)c(OC)c(OC)c2)S(=O)(=O)c2ccc(C)cc2)cc1,/,/,.,/,/,.
CC[C@@H]1C=C(C(=O)O)[C@H](c2ccc(OC)c(OC)c2)N1S(=O)(=O)c1ccc(C)cc1,/,.,/,/,.,/
CC(=C/c1ccccc1)/C=N/NC(=O)c1ccc2nc[nH]c2c1,.,.,?,.,?,5.4µM
SMILES,NPC1 prom act,ELG1 genotox,SMN2 splice enh,Rab9 promoter act,ELG1 DNA repair,FLuc modulator
COc1cc(NC(=O)C(C)C)ccc1NC(=O)c1ccco1,3.98µM,7.94µM,11.2µM,1.12µM,?,19µM
COc1cc(/C=N/NC(=O)Cc2ccc(Br)cc2)cc(OC)c1O,.,.,/,.,?,.
Cc1cc(OCC(=O)Nc2ccncc2)ccc1[N+](=O)[O-],.,.,.,.,7.3µM,.
CCC(=O)NC(=S)Nc1cccc(NC(=O)c2ccc(Cl)cc2Cl)c1,.,.,.,.,.,12µM
NC(=O)C1CCN(C(=O)c2cc3c(s2)CCCCC3)CC1,?,.,/,3.5µM,?,?
Cc1c(C(=O)c2ccccc2)oc2ccc3ccccc3c12,?,?,/,3.2µM,?,4.8µM
CCOc1ccc(CCNC(=O)CCCn2c(=O)c3cccn3c3cccnc32)cc1,/,/,/,/,/,.
CC1=C(C)CC(C(=O)NCc2c(F)cccc2Cl)C(C(=O)O)C1 (stereo unspecified),.,.,/,.,.,.
Cc1cc(N/N=C/c2ccc(N(C)C)cc2)c2ccccc2n1,.,.,/,.,.,?
O=C(Cn1ncc(Cl)c(Cl)c1=O)NCC1CCCCC1,.,.,.,.,18µM,?
Nc1c(C(=O)Nc2ccc(F)cc2)nnn1-c1cccc(C(F)(F)F)c1,.,.,.,.,.,.
COc1ccc(CCNC(=O)c2cc(Nc3cc(C)cc(C)c3)nc3ccccc23)cc1OC,/,/,.,/,/,6.01µM
C[C@H](CO)N1C[C@H](C)[C@@H](CN(C)S(=O)(=O)c2cccs2)Oc2ccc(NC(=O)c3ccncc3)cc2C1=O,/,.,/,/,.,/
COc1ccc(C(=O)O/N=C(\N)c2ccc(Cl)cc2)cc1,3.2µM,?,/,?,?,2.4µM
CC[C@H]1c2[nH]c3ccccc3c2C[C@H]2C(=O)N(c3ccc(F)cc3)C(=O)N21,.,.,/,.,7.3µM,.
CC(=O)Nc1cccc(OCc2cnc(Cl)s2)c1,.,.,.,.,?,.
COC(=O)Cc1c(C)c2ccc3c(c2oc1=O)CN(Cc1ccccc1OC)CO3,/,/,.,/,/,.
CCOC(=O)c1c(-c2ccccc2)nc2cc(C)ccn12,?,.,.,?,?,10.7µM
O=C(CSc1nn(-c2ccccc2)c(=S)s1)Nn1cnnc1,.,.,.,.,.,.
COc1ccc(C(=O)COC(=O)C(Cc2c[nH]c3ccccc23)NC(=O)c2ccc(C(C)(C)C)cc2)cc1 (stereo unspecified),/,/,.,/,/,.
Cc1cc(C)cc(NC(=O)c2cc(S(=O)(=O)N3CCOCC3)cn2C)c1,/,/,/,/,/,.
O=C(Nc1nccs1)c1ccc([N+](=O)[O-])cc1,?,.,/,.,?,.
COc1ccc(/C=N/NC(=O)c2c(-c3ccccc3)noc2C)cc1,.,.,.,.,.,.
COc1ccc(N(C)S(=O)(=O)c2cccc(C(=O)Nc3cc(OC)ccc3OC)c2)cc1,.,.,.,.,?,.
CCOc1ccc(/C=C/C(=O)NCc2ccccc2)cc1,.,.,.,.,?,15µM
SMILES,NPC1 prom act,ELG1 genotox,SMN2 splice enh,Rab9 promoter act,ELG1 DNA repair,FLuc modulator
C(=NC12CN3CN(CN(C3)C1)C2)c1ccc2c(c1)OCO2,.,.,.,.,.,.
Cc1cccc(OCCCC(=O)Nc2ccc(Br)cc2)c1,.,.,.,.,.,.
CC1CC(C)CN(C(=O)c2cc3cc(Br)cc(Br)c3o2)C1 (stereo unspecified),.,?,.,.,?,17µM
COc1ccc(CC(=O)Nc2cccc(-c3nnc(-c4ccc(C)cc4)o3)c2)cc1OC,.,.,.,.,11.6µM,3.01µM
C=CC[C@@H](CC(=O)NCCO)C(=O)N[C@@H](C)COC(=O)[C@H](CC=C)CC(=O)OC(C)(C)C,/,.,/,/,.,/
Cc1oc(-c2ccc3c(c2)OCCO3)cc1C(=O)NCC(=O)O,.,.,/,.,?,.
CCC(C)N1C(=O)N(c2cccc(Cl)c2)C(C)(O)CC1(C)C (stereo unspecified),.,.,/,.[1.84 µM],.,.
Cc1ccc(-c2noc(-c3ccoc3C)n2)cc1,?,14.6µM,?,.,?,3.01µM

# Screens: PubChem BioAssay, National Center for Advancing Translational Sciences (NCATS)
